About 20 (1%) of roughly 1,600 compounds showed an effect of 50% or more. The sample as a whole holds a higher share of strong results than the screen did.
Each compound was assayed on T1, E. coli pLC1021 (luc-trpAt trans-translation reporter). Conditions: reporter signal, KKL-35 = 100%; rise means trans-translation inhibition; 2 h, 20 µM.
T1 construct: pLC1021 luc-trpAt reporter strain
Design: species or system Escherichia coli pLC1021; luc-trpAt non-stop luciferase reporter; luminescence rises when trans-translation is inhibited; normalized to KKL-35 and DMSO
Method: The luciferase screen was performed as previously described ([16]). […] 48 µL of cells was transferred to white 96-well plates, and 2 µL DMSO or 20 µM compound, or 20 µM KKL-35 was added. Plates were sealed with adhesive film, vortexed gently to mix, and incubated at room temperature for 2 h. 50 µL Bright-Glo reagent (Promega, Madison, WI) was added to each well, and the plates were sealed with adhesive film, vortexed vigorously, and incubated for an additional 10 min at room temperature. Luminescence was measured at 560 nm using a SpectraMax i3 microplate reader and readings for each plate were normalized to the average of three KKL-35-treated wells (positive control) and three DMSO-treated wells (negative control) within the plate to correct for plate-to-plate and day-to-day variations. Results from at least two biological repeats were averaged, and GraphPad Prism was used to plot the data. We screened a library of 1,601 anti-tubercular small molecules for their ability to inhibit trans-translation using a luciferase reporter in Escherichia coli. In this luc-trpAt reporter, the firefly luciferase gene has a trpA transcriptional terminator before the stop codon, such that luciferase is translated from a non-stop mRNA ([16]). When trans-translation is active, the luciferase will be tagged and degraded, but when trans-translation is inhibited, active luciferase will accumulate, resulting in a luminescent signal when luciferin is added. Luciferase activity was measured after growth in the presence of compounds from the library at 20 µM, using the known trans-translation inhibitor KKL-35 as a positive control (Fig. 1A) ([16], [17]). Compounds with activity one standard deviation above the median were scored as positive (Fig. S1 and Table S1).
With `O=C(Oc1cccc2cccnc12)C(Cc1ccccc1)N1C(=O)C2C3CCC(C3)C2C1=O` (stereo not shown) [KKL-1364] the “% activation” value was 9%.
For `Cc1ccccc1CN1CC[C@@H]2[C@H](C1)[C@@H](c1ccc(F)cc1)CN2C(=O)C(C)C` [KKL-1218], the “% activation” value was 2%.
For `CC(C)(C)c1cc(Cl)ccc1OCCCCn1ccnc1` [KKL-1305], the “% activation” value was 5%.
For `Cc1ccc(-n2cc(CN(C)Cc3cc(C)[nH]n3)c(-c3ccc(F)cc3)n2)cc1` [KKL-0319], the “% activation” value was 0%.
With `NC1CCc2nc(-c3cccnc3)nc(Nc3ccc(C(F)(F)F)cc3)c2C1` (stereo not shown) [KKL-0526] the “% activation” value was 137%.
With `O=C(Oc1c(Cl)cc(Cl)c2cccnc12)c1ccco1` [KKL-1639] the “% activation” value was 0%.
For `Nc1cccnc1Nc1ccc(C(F)(F)F)cc1` [KKL-1711], the “% activation” value was 4%.
For `CC1CCc2sc3ncnc(NCCc4ccccc4)c3c2C1` (stereo not shown) [KKL-0868], the “% activation” value was 2%.
In the case of `FC(F)(F)c1nnc2ccc(Sc3nnc(-c4ccco4)o3)nn12` [KKL-1754], the “% activation” value is reported as 1%.
For `Cc1cc(Nc2ccccc2)n(-c2nc3ccccc3[nH]2)n1` [KKL-0835], the “% activation” value was 21%.
With `Cn1cc(CCNC(=O)Nc2ccc(N3CCCCC3)nc2)cn1` [KKL-1828] the “% activation” value was 0%.
`COc1ccccc1C(=O)NNC(=S)NC(=O)c1ccc(-c2ccccc2)cc1` [KKL-0561] was tested, and the “% activation” value was 11%.
`CC(C)(C)c1cc(NCCCn2ccnc2)n2ncc(-c3ccc(Cl)cc3)c2n1` [KKL-1011] was tested, and the “% activation” value was 9%.
For `CSc1ccc(-c2nnc(NC(=O)c3ccc(Cl)s3)o2)cc1` [KKL-1706], the “% activation” value was 50%.
For `O=C(Nc1ccc2c(c1)OCCO2)c1cccc2nc3ccccc3nc12` [KKL-0843], the “% activation” value was 0%.
For `COc1ccc(Nc2nc(NC3CCNC3)nc3cc[nH]c(=O)c23)cc1CC(=O)c1ccccc1` (stereo not shown) [KKL-1883], the “% activation” value was 335%.
For `OC(CN1CCC(O)(c2ccc(F)cc2)CC1)c1ccc(-c2ccccc2)cc1` (stereo not shown) [KKL-0933], the “% activation” value was 0%.
With `CCc1cc(C(=O)OC)c(N=C(S)NCc2ccc(Cl)c(Cl)c2)s1` [KKL-1547] the “% activation” value was 0%.
In the case of `CCOC(=O)Cc1csc(NC(=O)c2c(O)c3ccccc3n(CCC(C)C)c2=O)n1` [KKL-1615], the “% activation” value is reported as 75%.
For `Cc1ccc(-n2cc(CNCCCn3ccnc3)c(-c3cccc(C)c3)n2)cc1` [KKL-0662], the “% activation” value was 0%.
For `COc1ccc(C(=O)Oc2cccc3cccnc23)cc1[N+](=O)[O-]` [KKL-1648], the “% activation” value was 0%.
With `CC(=O)NC(=S)NNC(=O)c1ccc(-c2ccccc2)cc1` [KKL-0063] the “% activation” value was 99%.
In the case of `O=C(NCc1ccco1)N1CCN(Cc2ccc(Cl)s2)CC1` [KKL-1727], the “% activation” value is reported as 3%.
In the case of `COC(=O)CSc1nc(N)c2c3c(sc2n1)CCCC3` [KKL-0994], the “% activation” value is reported as 9%.
In the case of `N#Cc1cc(Oc2ccc(OCc3ccccc3)cc2)c([N+](=O)[O-])cc1C#N` [KKL-0738], the “% activation” value is reported as 5%.
For `Cc1nc(-c2ccccc2Br)cc([C@H]2CN3CC[C@H]2C[C@@H]3CNC(=O)c2ccc(C(C)(C)C)cc2)n1` [KKL-1598], the “% activation” value was 0%.
For `O=C(c1ccc(Cl)cc1)c1ccc(CSc2nnc(-c3ccccc3)o2)o1` [KKL-1212], the “% activation” value was 0%.
In the case of `O=C(Oc1c(Cl)cc(Cl)c2cccnc12)c1ccc([N+](=O)[O-])cc1` [KKL-0754], the “% activation” value is reported as 96%.
For `O=C(O)c1ccc(NC(=S)NC(=O)c2ccc(-c3ccccc3)cc2)cc1` [KKL-1292], the “% activation” value was 0%.
`CCOC(=O)c1ccc(NC(=O)C2C(=O)N(C)C3(C)CC2c2ccccc2O3)cc1` (stereo not shown) [KKL-1246] was tested, and the “% activation” value was 0%.
In the case of `CCc1ccc(Nc2nnc(SCc3cc(C)on3)s2)cc1` [KKL-1791], the “% activation” value is reported as 0%.
For `Cc1ccc(-c2cc(C(=O)N3CCCC(N4CCN(c5ccccc5C)CC4)C3)[nH]n2)s1` (stereo not shown) [KKL-0485], the “% activation” value was 0%.
For `Cc1ccc2nc(C(F)(F)F)c(C(=O)NCc3cc(Cl)cc(Cl)c3)n2c1` [KKL-1785], the “% activation” value was 16%.
`CN(C)S(=O)(=O)c1ccc(C(=O)Nc2nnc(-c3ccc(Cl)s3)o2)cc1` [KKL-1747] was tested, and the “% activation” value was 1%.
`COC(=O)COc1ccc(NC(=O)c2ccccc2Br)cc1` [KKL-1572] was tested, and the “% activation” value was 0%.
For `CCCCc1ccc(C(=O)Nc2nccc3ccccc23)nc1` [KKL-1763], the “% activation” value was 50%.
In the case of `COc1ccccc1N1C(=O)c2cccc3cc([N+](=O)[O-])cc(c23)C1=O` [KKL-1508], the “% activation” value is reported as 0%.
In the case of `CC12CC3CC(C)(C1)CC(CNCc1ccccc1O)(C3)C2` [KKL-1484], the “% activation” value is reported as 3%.
For `Cc1ccc(C(=O)Oc2ccc(Cl)c3cccnc23)cc1[N+](=O)[O-]` [KKL-1383], the “% activation” value was 0%.
For `Cc1ccccc1/C=C/c1ccc2cccc(O)c2n1` [KKL-0432], the “% activation” value was 11%.
In the case of `CCCCCn1c(=O)c(C(=O)Nc2nc3ccccc3[nH]2)c(O)c2ccccc21` [KKL-1004], the “% activation” value is reported as 7%.
For `COc1ccc(C(C)(C)C)cc1N=C(S)Nc1ccc(Cl)c(Cl)c1` [KKL-1535], the “% activation” value was 0%.
With `Cc1cc(C)nc(/N=C(\N)Nc2cc(Cl)ccc2Oc2ccccc2)n1` [KKL-0289] the “% activation” value was 0%.
In the case of `CCc1c(C)c2ccc(OCC(=O)OC)c(C)c2oc1=O` [KKL-1278], the “% activation” value is reported as 0%.
In the case of `CC(C)(C)c1ccc(C(=O)NC(=S)N2CCCC2)cc1` [KKL-1436], the “% activation” value is reported as 12%.
For `O=C(Oc1c(Cl)cc(Cl)c2cccnc12)c1ccccc1[N+](=O)[O-]` [KKL-1418], the “% activation” value was 90%.
For `Cc1cc(CN2CCC(O)(c3ccccc3)C2)ccc1N1CCCC1` (stereo not shown) [KKL-0330], the “% activation” value was 0%.
`CCOC(=O)COc1ccc(C(=O)Nc2ccc(F)cc2)cc1` [KKL-0783] was tested, and the “% activation” value was 0%.
`Cc1oc(-c2ccc3ccccc3c2)nc1CN1CCN(c2cnccn2)CC1` [KKL-0659] was tested, and the “% activation” value was 0%.
`CCCN=C1C(=O)c2ccccc2C(O)=C1N(C(C)=O)c1cccc(F)c1` [KKL-0978] was tested, and the “% activation” value was 0%.
In the case of `Cc1nn(-c2ccc(F)cc2)c2nc(O)c(CNCc3ccccc3F)cc12` [KKL-0342], the “% activation” value is reported as 0%.
For `Cc1ccc2[nH]c3c(c2c1)CCCC3NCCCOc1ccc(F)cc1` (stereo not shown) [KKL-0771], the “% activation” value was 84%.
For `COc1ccc(N=c2cc(-c3ccc(O)cc3)oc3ccccc23)cc1` [KKL-0846], the “% activation” value was 0%.
For `CCOC(=O)/C(C#N)=C/c1ccc(-c2ccc(F)cc2)o1` [KKL-0788], the “% activation” value was 0%.
In the case of `O=C(Nc1ccn(Cc2ccc(Cl)cc2)n1)c1ccc2c(c1)OCO2` [KKL-0566], the “% activation” value is reported as 0%.
For `O=C(c1cnn(C(=O)c2ccco2)c1)c1cc(F)ccc1O` [KKL-1685], the “% activation” value was 3%.
In the case of `O=C(CCCSc1ccccc1)Nc1nc(-c2ccccn2)cs1` [KKL-0800], the “% activation” value is reported as 1%.
`CCCc1cc2c(=O)c(-c3ccc4c(c3)OCCCO4)coc2cc1OCC(=O)OCC` [KKL-1419] was tested, and the “% activation” value was 0%.
`CCOc1ccc2nc(NC(=O)c3ccccn3)sc2c1` [KKL-0810] was tested, and the “% activation” value was 0%.
For `c1cnc2c(c1)ccc1cccnc12` [KKL-0825], the “% activation” value was 8%.
For `Cc1ccc(CN(CCCn2ccnc2)Cc2cccc(Cl)c2Cl)o1` [KKL-1195], the “% activation” value was 17%.
`COc1ccc(C(=O)NC(=S)Nc2ccc(N3CCCCC3)cc2)cc1OC` [KKL-1472] was tested, and the “% activation” value was 0%.
`NC1CCc2nc(-c3ccncc3)nc(Nc3cccc(C(F)(F)F)c3)c2C1` (stereo not shown) [KKL-0541] was tested, and the “% activation” value was 802%.
`Cc1ccc(C(=O)NC(=S)Nc2ccc(S(=O)(=O)NC(C)C)cc2)cc1Br` [KKL-0593] was tested, and the “% activation” value was 0%.
With `Oc1cccc2ccc(/C=C/c3cccc(F)c3)nc12` [KKL-1464] the “% activation” value was 18%.
`Oc1ccc(Br)c2cccnc12` [KKL-0093] was tested, and the “% activation” value was 371%.
With `Cc1cc(Cl)ccc1NC(=O)CCc1ccc(S(=O)(=O)NC(C)C)cc1` [KKL-1581] the “% activation” value was 0%.
`CC(C)c1noc(N2CCC(C(C)Oc3cnc(-c4ccc(S(C)(=O)=O)c(F)c4)cn3)CC2)n1` (stereo not shown) [KKL-1810] was tested, and the “% activation” value was 0%.
With `Nc1cccnc1Nc1ccc(Cl)cc1` [KKL-1858] the “% activation” value was 0%.
For `Cc1nn(-c2ccccc2)c2c1C(c1ccc(O)c(O)c1)N1C(=N2)C(Nc2ccccc2)=Nc2ccccc21` (stereo not shown) [KKL-0996], the “% activation” value was 0%.
With `CN1CCN(c2cc(-c3ccncc3)nc(-c3ccccc3)n2)CC1` [KKL-1795] the “% activation” value was 237%.
In the case of `CSCCC(=O)N1CCCC(C(=O)Nc2cccc(-c3cccc(C)c3)c2)C1` (stereo not shown) [KKL-0499], the “% activation” value is reported as 0%.
In the case of `N#CCc1ccc(NC(=O)/C=C/c2ccc([N+](=O)[O-])o2)cc1` [KKL-1204], the “% activation” value is reported as 0%.
In the case of `O=C(Nc1ccco1)N1CCN(Cc2cccs2)CC1` [KKL-1841], the “% activation” value is reported as 1%.
In the case of `Cc1ccccc1OCCCON1C(=N)N=C(N)NC1(C)C` [KKL-1698], the “% activation” value is reported as 11%.
With `Cc1ccc(NC(=O)C(Cl)Cl)cc1[N+](=O)[O-]` [KKL-1373] the “% activation” value was 4%.
`Clc1ccc(OCCCCCn2ccnc2)c(Cl)c1` [KKL-0421] was tested, and the “% activation” value was 0%.
For `O=C(Nc1nccs1)c1ccc(CSc2ccccc2)o1` [KKL-0586], the “% activation” value was 0%.
`Cc1ccc(Nc2c(-c3ccccn3)nc3ccc(C)cn23)cc1` [KKL-1199] was tested, and the “% activation” value was 4%.
In the case of `Cc1cc([N+](=O)[O-])ccc1NC(=O)CN1C2CCC1CC(NC(=O)NC13CC4CC(CC(C4)C1)C3)C2` (stereo not shown) [KKL-1619], the “% activation” value is reported as 0%.
With `CSc1ncc(CN2CCCC(C(=O)c3ccc(-c4ccccc4)c(F)c3)C2)cn1` (stereo not shown) [KKL-0344] the “% activation” value was 0%.
For `CN(CC1Cc2ccccc2CN1C)C(=O)c1cc(COc2cncc(Cl)c2)on1` (stereo not shown) [KKL-1186], the “% activation” value was 0%.
With `CC(=O)NC(=S)NNC(=O)c1ccc(C)c(Br)c1` [KKL-0065] the “% activation” value was 186%.
With `CCn1cc(C(=O)O)c(=O)c2cc(F)c(N3CCN(C(S)=Nc4cc(C(F)(F)F)ccc4Cl)CC3)cc21` [KKL-1476] the “% activation” value was 5%.
`NC1CCc2nc(-c3ccncc3)nc(Nc3ccc(Cl)cc3)c2C1` (stereo not shown) [KKL-0326] was tested, and the “% activation” value was 797%.
